Compounds without any hit were thinned out: in the full panel of roughly 83,000, 20% have a hit.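 A percent growth of 40 corresponds to 60% growth inhibition; 0 means no net growth; -100 means all cells died. Active threshold: below 10.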 Calls of active or inactive are those of the source.
Tests used:
Test in all cases: NCI-60 one-dose screen, 48 h (100 = growth as untreated, 0 = no growth, -100 = all killed)
Conditions in all cases: 10 µM unless noted
HCT-15 colon = system: HCT-15 colon
HT29 colon = system: HT29 colon
SNB-75 CNS = system: SNB-75 CNS
SNB-19 CNS = system: SNB-19 CNS
U251 CNS = system: U251 CNS
PC-3 prostate = system: PC-3 prostate
SK-MEL-5 melanoma = system: SK-MEL-5 melanoma
UACC-62 melanoma = system: UACC-62 melanoma
LOX IMVI melanoma = system: LOX IMVI melanoma
SK-MEL-28 melanoma = system: SK-MEL-28 melanoma
SK-MEL-2 melanoma = system: SK-MEL-2 melanoma
EKVX NSCLC = system: EKVX NSCLC
SN12C renal = system: SN12C renal
UO-31 renal = system: UO-31 renal
TK-10 renal = system: TK-10 renal
ACHN renal = system: ACHN renal
CAKI-1 renal = system: CAKI-1 renal
A498 renal = system: A498 renal
CCRF-CEM leukemia = system: CCRF-CEM leukemia
MOLT-4 leukemia = system: MOLT-4 leukemia

Measured: growth

C=C(c1ccc(C(=O)O)c(F)c1)c1cc2c(cc1C)C(C)(C)CCC2(C)C
inactive: HCT-15 colon 80.9% | HT29 colon 97.9% | SNB-75 CNS 74.3% | SNB-19 CNS 86.8% | U251 CNS 75.4% | PC-3 prostate 72.5% | SK-MEL-5 melanoma 74% | UACC-62 melanoma 83.5% | LOX IMVI melanoma 93.9% | SK-MEL-28 melanoma 89.9% | SK-MEL-2 melanoma 89.4% | EKVX NSCLC 75.6% | SN12C renal 85.4% | UO-31 renal 92.6% | TK-10 renal 102% | ACHN renal 79% | CAKI-1 renal 81.4% | A498 renal 95.8% | CCRF-CEM leukemia 86.8% | MOLT-4 leukemia 82.4%

COC1C(O)CC(OC2CC(OC3CC(O[C@@H]4C(=O)c5c(cc6cc(OC7CC(OC8CC(O)C(O)C(C)O8)C(O)C(C)O7)c(C)c(O)c6c5O)CC4[C@H](OC)C(=O)O)OC(C)C3O)OC(C)C2O)OC1C (stereo not given in full)
active: SNB-75 CNS -22.7% | U251 CNS 0.444% | SK-MEL-5 melanoma -45.9% | UACC-62 melanoma -0.0213% | LOX IMVI melanoma -12.7% | SK-MEL-28 melanoma 3.33% | SK-MEL-2 melanoma -34.2% | UO-31 renal 1.52% | ACHN renal 2.86% | A498 renal -15.2%
inactive: HCT-15 colon 48.6% | HT29 colon 20.3% | SNB-19 CNS 21.4% | PC-3 prostate 21.8% | EKVX NSCLC 40.4% | SN12C renal 20.7% | TK-10 renal 34.1% | CAKI-1 renal 18.1% | CCRF-CEM leukemia 46.1% | MOLT-4 leukemia 27.2%

C/C(Cc1ccc(Cl)cc1)=C(\c1ccc(OCCN2CCCCCC2)cc1)c1ccc(OC(=O)c2ccccc2)cc1
inactive: HCT-15 colon 14.1% | SNB-75 CNS 77.3% | SNB-19 CNS 50.3% | U251 CNS 37.8% | PC-3 prostate 19.4% | SK-MEL-5 melanoma 35.3% | SK-MEL-2 melanoma 77.4% | EKVX NSCLC 78.8% | SN12C renal 11.2% | UO-31 renal 24% | TK-10 renal 67% | ACHN renal 68.9% | CAKI-1 renal 52.6% | A498 renal 76.1%
active: HT29 colon 6.24% | UACC-62 melanoma -3.38% | LOX IMVI melanoma -21.8% | SK-MEL-28 melanoma -1.89% | CCRF-CEM leukemia -4.75% | MOLT-4 leukemia 9.42%

Cn1cc(-c2csc(-c3cn(CCCN4CCOCC4)c4ccc(F)cc34)n2)c2cccnc21
inactive: HCT-15 colon 27.1% | SNB-75 CNS 87.1% | SNB-19 CNS 77.1% | U251 CNS 51.1% | PC-3 prostate 29.6% | SK-MEL-5 melanoma 25.1% | UACC-62 melanoma 72.2% | LOX IMVI melanoma 26.6% | SK-MEL-28 melanoma 77.5% | SK-MEL-2 melanoma 86.3% | EKVX NSCLC 63% | SN12C renal 78.5% | UO-31 renal 50.2% | TK-10 renal 75.1% | ACHN renal 63.8% | CAKI-1 renal 79% | A498 renal 36.1% | CCRF-CEM leukemia 36.4% | MOLT-4 leukemia 32.1%
active: HT29 colon 1.97%

CC12OC(CC(O)C1O)n1c3ccccc3c3c4c(c5c6ccccc6n2c5c31)C(=O)N(CCN1CCCC1)C4=O (stereo not given)
active: HT29 colon 5.08% | LOX IMVI melanoma -2.77% | ACHN renal -38.1% | MOLT-4 leukemia -3.23%
inactive: HCT-15 colon 10.5% | SNB-75 CNS 10.2% | SNB-19 CNS 13.4% | U251 CNS 11.8% | PC-3 prostate 20.8% | SK-MEL-5 melanoma 28.9% | UACC-62 melanoma 19.3% | SK-MEL-28 melanoma 63% | SK-MEL-2 melanoma 31.9% | EKVX NSCLC 38.4% | SN12C renal 14.9% | UO-31 renal 19.5% | TK-10 renal 21.2% | CAKI-1 renal 15.4% | A498 renal 17.8% | CCRF-CEM leukemia 20.3%

Nc1ccc(Br)cc1C(F)(F)F
inactive: HCT-15 colon 106% | HT29 colon 108% | SNB-75 CNS 109% | SNB-19 CNS 104% | U251 CNS 109% | PC-3 prostate 105% | SK-MEL-5 melanoma 103% | UACC-62 melanoma 108% | LOX IMVI melanoma 99.2% | SK-MEL-28 melanoma 121% | SK-MEL-2 melanoma 104% | EKVX NSCLC 109% | SN12C renal 99.8% | UO-31 renal 88.1% | TK-10 renal 108% | ACHN renal 96.5% | CAKI-1 renal 104% | A498 renal 107% | CCRF-CEM leukemia 101% | MOLT-4 leukemia 108%

C#COc1cccc(Nc2ncnc3cc(NC(=O)[C@H](C)Cl)ccc23)c1
active: HCT-15 colon 9.91% [6.25 µM] | HT29 colon 1.38% [6.25 µM] | SNB-75 CNS 3.55% [6.25 µM] | U251 CNS 3.14% [6.25 µM] | SK-MEL-5 melanoma 9.1% [6.25 µM] | LOX IMVI melanoma 5.47% [6.25 µM] | SK-MEL-2 melanoma 9.63% [6.25 µM] | TK-10 renal 9.65% [6.25 µM] | A498 renal 2.08% [6.25 µM]
inactive: SNB-19 CNS 19.3% [6.25 µM] | PC-3 prostate 95.3% [6.25 µM] | UACC-62 melanoma 22.1% [6.25 µM] | SK-MEL-28 melanoma 29.4% [6.25 µM] | EKVX NSCLC 20.3% [6.25 µM] | SN12C renal 10.6% [6.25 µM] | UO-31 renal 27.1% [6.25 µM] | ACHN renal 17.1% [6.25 µM] | CAKI-1 renal 26.2% [6.25 µM] | CCRF-CEM leukemia 102% [6.25 µM] | MOLT-4 leukemia 98.6% [6.25 µM]

From PubChem BioAssay (NCI)
